# Laboratory results: PubChem BioAssay (NCI)
# Compounds without any hit were thinned out: in the full panel of roughly 79,000, 15% have a hit. Values without a mark were called inactive. Calls of active or inactive are those of the source. No stated cut-off is given here; in the data, active means growth inhibition above about 70%; inactive means the rest.
# Columns and labels:
# [1] = NCI Yeast Anticancer Drug Screen. Data for the rad52 strain (AID 147);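 further: 0% = growth of vehicle-treated control cultures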; conditions: S. cerevisiae rad52 mutant growth inhibition, hits give high values
# Procedure, shortened: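 Screen used a yeast mutant impaired in DNA repair. After compound exposure, growth was measured. Values reflect inhibition compared with vehicle-treated cells.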
# [2] = NCI Yeast Anticancer Drug Screen. Data for the wt1 strain (AID 149);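 further: 0% = growth of vehicle-treated wt1 cultures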; conditions: S. cerevisiae wt1 strain (SPY 50644) growth inhibition, hits give high values
# Procedure, shortened: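 Growth inhibition read against vehicle controls after compound exposure of the wt1 yeast strain.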
# [3] = NCI Yeast Anticancer Drug Screen. Data for the mgt1 strain (AID 153); conditions: S. cerevisiae mgt1 mutant growth inhibition, hits give high values
# Procedure, shortened: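 Genetically defined yeast (mgt1) treated with compound; inhibition of growth expressed against vehicle-treated controls.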
# [4] = NCI Yeast Anticancer Drug Screen. Data for the rad50 strain (AID 155);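 further: 0% = growth of vehicle-only cultures of the same strain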; conditions: S. cerevisiae rad50 strain growth inhibition, hits give high values
# Procedure, shortened: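 Readout: growth inhibition relative to vehicle-treated cultures. Compound exposure was carried out in a genetically defined yeast strain deficient in DNA damage repair.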
# [5] = NCI Yeast Anticancer Drug Screen. Data for the mec2-1 strain (AID 157); conditions: S. cerevisiae mec2-1 strain, hits give high values
# Procedure, shortened: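 Readout is yeast growth inhibition, normalised to vehicle-treated controls, in the mec2-1 strain exposed to compound.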
# [6] = NCI Yeast Anticancer Drug Screen. Data for the rad14 strain (AID 159);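 further: 0% = growth of vehicle-treated control cultures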; conditions: S. cerevisiae rad14 strain growth inhibition, hits give high values
# Procedure, shortened: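 Growth inhibition vs vehicle controls; genetically altered yeast strain (DNA damage repair defect) treated with test compounds.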
# [7] = NCI Yeast Anticancer Drug Screen. Data for the sgs1 mgt1 strain (AID 161);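 further: 0% = growth of cultures given vehicle only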; conditions: S. cerevisiae sgs1 mgt1 strain, hits give high values
# Procedure, shortened: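 Growth of a repair-deficient yeast mutant was monitored after compound treatment and expressed as inhibition relative to vehicle-treated cultures.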
# [8] = NCI Yeast Anticancer Drug Screen. Data for the CLN2oe strain (AID 163);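 further: 0% = growth of vehicle-only control cultures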; conditions: S. cerevisiae CLN2oe strain, hits give high values
# Procedure, shortened: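 Values reflect how much compound exposure reduced yeast growth, referenced to vehicle-exposed cells. Assay organism is a strain with a defined genetic change affecting cell-cycle control.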
# [9] = NCI Yeast Anticancer Drug Screen. Data for the cln2 rad14 strain (AID 165);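 further: 0% = growth equal to vehicle treated cultures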; conditions: S. cerevisiae cln2 rad14 strain, hits give high values
# Procedure, shortened: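 Relative to vehicle controls, growth inhibition of compound-treated cln2 rad14 yeast was recorded.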
# [10] = NCI Yeast Anticancer Drug Screen. Data for the bub3 strain (AID 167); conditions: S. cerevisiae bub3 mutant strain, hits give high values
# Procedure, shortened: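 Readout: yeast growth inhibition, expressed relative to vehicle-only wells. The test organism is a mutant strain from a panel with lesions in DNA repair or checkpoint genes.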
# [11] = NCI Yeast Anticancer Drug Screen. Data for the wt2 strain (AID 169);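 further: 0% = growth of vehicle-treated yeast cultures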; conditions: S. cerevisiae wt2 strain growth inhibition, hits give high values
# Procedure, shortened: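 Values express reduction in yeast growth under compound treatment, referenced to vehicle-treated cells.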
# [12] = NCI Yeast Anticancer Drug Screen. Data for the mlh1 strain (AID 171);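 further: 0% = growth of vehicle-treated control cultures of the same strain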; conditions: S. cerevisiae mlh1 strain growth inhibition, hits give high values
# Procedure, shortened: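 Steps: expose the defined-mutant yeast strain to compound; expose a parallel culture to vehicle; measure growth; express compound effect as inhibition relative to the vehicle culture.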
# [13] = NCI Yeast Anticancer Drug Screen. Data for the sgs1 strain (AID 173);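 further: 0% = growth of vehicle-only control cultures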; conditions: S. cerevisiae sgs1 mutant, hits give high values
# Procedure, shortened: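 Treat defined-mutant yeast with compound; measure growth; calculate inhibition relative to vehicle-treated cells.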
# [14] = NCI Yeast Anticancer Drug Screen. Data for the mlh1 rad18 strain (AID 175); conditions: S. cerevisiae mlh1 rad18 strain growth inhibition, hits give high values
# Procedure, shortened: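 Test agents were incubated with a yeast strain of defined genotype (DNA damage repair defect). Inhibition of growth was derived by comparison with vehicle-exposed cultures.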
# [15] = NCI Yeast Anticancer Drug Screen. Data for the rad18 strain (AID 177); conditions: S. cerevisiae rad18 mutant growth inhibition, hits give high values
# Procedure, shortened: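 A genetically defined yeast mutant impaired in DNA damage repair was treated with test compounds, then its growth was measured against cultures receiving vehicle alone.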
# [16] = at 5.0 µM (retest, dose inferred, filed as 0.5)
# [17] = at 50.0 µM (retest, dose inferred, filed as 5.0)
structure (smiles),measurement,setting,value
c1ccc2c(c1)c1ncccc1c1nccnc21,growth inhibition,[1]; at 1.2 µM,2%
same,growth inhibition,[1]; at 3.7 µM,8%
same,growth inhibition,[1]; at 11.0 µM,26%
same,growth inhibition,[1]; at 33.0 µM,48%
same,growth inhibition,[1]; at 100.0 µM,72% (active)
same,growth inhibition,[2]; at 1.2 µM,-2%
same,growth inhibition,[2]; at 3.7 µM,4%
same,growth inhibition,[2]; at 11.0 µM,11%
same,growth inhibition,[2]; at 33.0 µM,12%
same,growth inhibition,[2]; at 100.0 µM,19%
same,growth inhibition,[3]; at 1.2 µM,-2%
same,growth inhibition,[3]; at 3.7 µM,0%
same,growth inhibition,[3]; at 11.0 µM,-2%
same,growth inhibition,[3]; at 33.0 µM,-2%
same,growth inhibition,[3]; at 100.0 µM,-2%
same,growth inhibition,[4]; at 1.2 µM,-4%
same,growth inhibition,[4]; at 3.7 µM,9%
same,growth inhibition,[4]; [16],-46%
same,growth inhibition,[4]; at 11.0 µM,34%
same,growth inhibition,[4]; at 33.0 µM,55%
same,growth inhibition,[4]; [17],53%
same,growth inhibition,[4]; at 50.0 µM,76.8% (active)
same,growth inhibition,[4]; at 100.0 µM,71% (active)
same,growth inhibition,[5]; at 1.2 µM,1%
same,growth inhibition,[5]; at 3.7 µM,0%
same,growth inhibition,[5]; [16],-47%
same,growth inhibition,[5]; at 11.0 µM,0%
same,growth inhibition,[5]; at 33.0 µM,2%
same,growth inhibition,[5]; [17],-53%
same,growth inhibition,[5]; at 50.0 µM,14.7%
same,growth inhibition,[5]; at 100.0 µM,4%
same,growth inhibition,[6]; at 1.2 µM,3%
same,growth inhibition,[6]; at 3.7 µM,3%
same,growth inhibition,[6]; at 11.0 µM,23%
same,growth inhibition,[6]; at 33.0 µM,16%
same,growth inhibition,[6]; at 100.0 µM,11%
same,growth inhibition,[7]; [16],-60%
same,growth inhibition,[7]; [17],-53%
same,growth inhibition,[7]; at 50.0 µM,0%
same,growth inhibition,[8]; at 1.2 µM,0%
same,growth inhibition,[8]; at 3.7 µM,-5%
same,growth inhibition,[8]; at 11.0 µM,-10%
same,growth inhibition,[8]; at 33.0 µM,-8%
same,growth inhibition,[8]; at 100.0 µM,-7%
same,growth inhibition,[9]; [16],-60%
same,growth inhibition,[9]; [17],-59%
same,growth inhibition,[9]; at 50.0 µM,-40.5%
same,growth inhibition,[10]; at 1.2 µM,4%
same,growth inhibition,[10]; at 3.7 µM,-2%
same,growth inhibition,[10]; [16],-58%
same,growth inhibition,[10]; at 11.0 µM,-1%
same,growth inhibition,[10]; at 33.0 µM,-5%
same,growth inhibition,[10]; [17],-60%
same,growth inhibition,[10]; at 50.0 µM,-0.35%
same,growth inhibition,[10]; at 100.0 µM,-7%
same,growth inhibition,[11]; at 1.2 µM,9%
same,growth inhibition,[11]; at 3.7 µM,14%
same,growth inhibition,[11]; at 11.0 µM,16%
same,growth inhibition,[11]; at 33.0 µM,19%
same,growth inhibition,[11]; at 100.0 µM,22%
same,growth inhibition,[12]; at 1.2 µM,-10%
same,growth inhibition,[12]; at 3.7 µM,-4%
same,growth inhibition,[12]; at 11.0 µM,-2%
same,growth inhibition,[12]; at 33.0 µM,2%
same,growth inhibition,[12]; at 100.0 µM,17%
same,growth inhibition,[13]; at 1.2 µM,-12%
same,growth inhibition,[13]; at 3.7 µM,-14%
same,growth inhibition,[13]; at 11.0 µM,-2%
same,growth inhibition,[13]; at 33.0 µM,3%
same,growth inhibition,[13]; at 100.0 µM,21%
same,growth inhibition,[14]; [16],-97%
same,growth inhibition,[14]; [17],-73%
same,growth inhibition,[14]; at 50.0 µM,33.9%
same,growth inhibition,[15]; at 1.2 µM,-10%
same,growth inhibition,[15]; at 3.7 µM,-1%
same,growth inhibition,[15]; at 11.0 µM,-2%
same,growth inhibition,[15]; at 33.0 µM,-1%
same,growth inhibition,[15]; at 100.0 µM,13%
COc1ccc2ccc3ccccc3c2c1C=O,growth inhibition,[1]; at 1.2 µM,-5%
same,growth inhibition,[1]; at 3.7 µM,-5%
same,growth inhibition,[1]; at 11.0 µM,-3%
same,growth inhibition,[1]; at 33.0 µM,0%
same,growth inhibition,[1]; at 100.0 µM,63%
same,growth inhibition,[2]; at 1.2 µM,-3%
same,growth inhibition,[2]; at 3.7 µM,-5%
same,growth inhibition,[2]; at 11.0 µM,-5%
same,growth inhibition,[2]; at 33.0 µM,-4%
same,growth inhibition,[2]; at 100.0 µM,93% (active)
same,growth inhibition,[4]; at 1.2 µM,0%
same,growth inhibition,[4]; at 3.7 µM,23%
same,growth inhibition,[4]; [16],9%
same,growth inhibition,[4]; at 11.0 µM,28%
same,growth inhibition,[4]; at 33.0 µM,6%
same,growth inhibition,[4]; [17],64%
same,growth inhibition,[4]; at 50.0 µM,49%
same,growth inhibition,[4]; at 100.0 µM,79% (active)
same,growth inhibition,[5]; at 1.2 µM,-6%
same,growth inhibition,[5]; at 3.7 µM,-6%
same,growth inhibition,[5]; [16],9%
same,growth inhibition,[5]; at 11.0 µM,-6%
same,growth inhibition,[5]; at 33.0 µM,0%
same,growth inhibition,[5]; [17],50%
same,growth inhibition,[5]; at 50.0 µM,13.2%
same,growth inhibition,[5]; at 100.0 µM,96% (active)
same,growth inhibition,[6]; at 1.2 µM,3%
same,growth inhibition,[6]; at 3.7 µM,5%
same,growth inhibition,[6]; at 11.0 µM,5%
same,growth inhibition,[6]; at 33.0 µM,14%
same,growth inhibition,[6]; at 100.0 µM,83% (active)
same,growth inhibition,[7]; [16],7%
same,growth inhibition,[7]; [17],68%
same,growth inhibition,[7]; at 50.0 µM,55.8%
same,growth inhibition,[8]; at 1.2 µM,-6%
same,growth inhibition,[8]; at 3.7 µM,-6%
same,growth inhibition,[8]; at 11.0 µM,-2%
same,growth inhibition,[8]; at 33.0 µM,-2%
same,growth inhibition,[8]; at 100.0 µM,81% (active)
same,growth inhibition,[9]; [16],15%
same,growth inhibition,[9]; [17],16%
same,growth inhibition,[9]; at 50.0 µM,17.6%
same,growth inhibition,[10]; at 1.2 µM,-2%
same,growth inhibition,[10]; at 3.7 µM,0%
same,growth inhibition,[10]; [16],5%
same,growth inhibition,[10]; at 11.0 µM,-5%
same,growth inhibition,[10]; at 33.0 µM,-2%
same,growth inhibition,[10]; [17],11%
same,growth inhibition,[10]; at 50.0 µM,-11.7%
same,growth inhibition,[10]; at 100.0 µM,76% (active)
same,growth inhibition,[11]; at 1.2 µM,-3%
same,growth inhibition,[11]; at 3.7 µM,4%
same,growth inhibition,[11]; at 11.0 µM,-4%
same,growth inhibition,[11]; at 33.0 µM,-4%
same,growth inhibition,[11]; at 100.0 µM,77% (active)
same,growth inhibition,[12]; at 1.2 µM,-6%
same,growth inhibition,[12]; at 3.7 µM,-5%
same,growth inhibition,[12]; at 11.0 µM,-5%
same,growth inhibition,[12]; at 33.0 µM,-6%
same,growth inhibition,[12]; at 100.0 µM,29%
same,growth inhibition,[13]; at 1.2 µM,-4%
same,growth inhibition,[13]; at 3.7 µM,-1%
same,growth inhibition,[13]; at 11.0 µM,4%
same,growth inhibition,[13]; at 33.0 µM,10%
same,growth inhibition,[13]; at 100.0 µM,50%
same,growth inhibition,[15]; at 1.2 µM,-2%
same,growth inhibition,[15]; at 3.7 µM,2%
same,growth inhibition,[15]; at 11.0 µM,3%
same,growth inhibition,[15]; at 33.0 µM,9%
same,growth inhibition,[15]; at 100.0 µM,83% (active)
O=[N+]([O-])C(=C(Sc1ccccc1)Sc1ccccc1)C(Cl)=C(Cl)Cl,growth inhibition,[1]; at 1.2 µM,14%
same,growth inhibition,[1]; at 3.7 µM,30%
same,growth inhibition,[1]; at 11.0 µM,45%
same,growth inhibition,[1]; at 33.0 µM,56%
same,growth inhibition,[1]; at 100.0 µM,59%
same,growth inhibition,[2]; at 1.2 µM,3%
same,growth inhibition,[2]; at 3.7 µM,13%
same,growth inhibition,[2]; at 11.0 µM,25%
same,growth inhibition,[2]; at 33.0 µM,36%
same,growth inhibition,[2]; at 100.0 µM,41%
same,growth inhibition,[3]; at 1.2 µM,2%
same,growth inhibition,[3]; at 3.7 µM,17%
same,growth inhibition,[3]; at 11.0 µM,44%
same,growth inhibition,[3]; at 33.0 µM,59%
same,growth inhibition,[3]; at 100.0 µM,74% (active)
same,growth inhibition,[4]; at 1.2 µM,4%
same,growth inhibition,[4]; at 3.7 µM,8%
same,growth inhibition,[4]; [16],5%
same,growth inhibition,[4]; at 11.0 µM,23%
same,growth inhibition,[4]; at 33.0 µM,46%
same,growth inhibition,[4]; [17],53%
same,growth inhibition,[4]; at 50.0 µM,19.6%
same,growth inhibition,[4]; at 100.0 µM,50%
same,growth inhibition,[5]; at 1.2 µM,12%
same,growth inhibition,[5]; at 3.7 µM,26%
same,growth inhibition,[5]; [16],22%
same,growth inhibition,[5]; at 11.0 µM,37%
same,growth inhibition,[5]; at 33.0 µM,46%
same,growth inhibition,[5]; [17],26%
same,growth inhibition,[5]; at 50.0 µM,46.5%
